Reference: PubChem BioAssay (NCATS)
Several values for one entry are separate records, joined by “and”; a condition that tells them apart may be missing. Equal values may be shown once. Results filed as inconclusive are left out. Activity calls are given as the source filed them. Calls come from the whole dose curve; as a rule, active = well fitted curve in the direction sought with a large enough effect; inconclusive = small, poorly fitted or top-dose-only effect, or another doubt; inactive = no such curve, though single readings can be large; an effect the other way counts as inactive or inconclusive.

Key:
[1] = Viability qHTS for spleen associated tyrosine kinase inhibitor (SYKi) naive MV4-11 cells (AID 1963823); conditions: MV4-11 AML viability, CellTiter-Glo luminescence, 72 h; series mostly up to 45 µM; note: nearly all actives have a fitted effect of over 40% in size
How it was run: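 SYKi-naive MV4-11 AML cells, 500 per well, were exposed to library compounds for 72 hr at 37 C, 5% CO2. Viability was then read by CellTiter-Glo luminescence after 10 min at room temperature.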

[2] = Viability qHTS for spleen associated tyrosine kinase inhibitor (SYKi) drug resistant MV4-11 cells (AID 1963824); conditions: SYKi-resistant MV4-11 viability, CellTiter-Glo, 72 h; series mostly up to 45 µM; note: nearly all actives have a fitted effect of over 35% in size
How it was run: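 SYK-inhibitor-resistant MV4-11 AML cells were seeded at 500 per well onto compound and cultured 72 hours (37 °C, 5% CO2). CellTiter-Glo was then added, and after 10 min at room temperature, luminescence gave viability.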

[3] = Cellular viability qHTS for adrenocortical cancer (ACC) cell line SW-13 (AID 1963989); conditions: SW-13 ACC cells viability, CellTiter-Glo, 48 h; activity (max response): stronger effect = lower value; note: nearly all actives have a fitted effect of over 65% in size;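 for activity (max response): cells grown in serum-free medium with ITS supplement; % is set by controls: 0 for no effect and ±100 for the full control effect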
How it was run: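 Viability was read as CellTiter-Glo luminescence after 48 h compound treatment (up to 46 uM final) of SW-13 cells grown serum-free; titration curves were fit with a four-parameter logistic model to give IC50 and efficacy.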

[4] = Cellular viability qHTS for adrenocortical cancer (ACC) cell line NCI-H295R (AID 1963990); conditions: CellTiter-Glo ATP luminescence, 48 h; series mostly up to 46.1 µM; note: nearly all actives have a fitted effect of over 60% in size
How it was run: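 CellTiter-Glo ATP luminescence, read 48 h after compound addition, measured viability of NCI-H295R adrenocortical cells grown serum-free with ITS. Final concentrations spanned up to 46 uM. Data normalized to DMSO and doxorubicin, fitted for IC50 and maximal response.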
Potency is the fitted concentration of half-maximal effect.

Cc1cccc(C)c1NC1=NCCCS1
inactive: Potency [1] | Potency [2] | activity (max response) [3] -0.0852% | Potency [4]

CC(C)=CC1C(C(=O)OCN2C(=O)C3=C(CCCC3)C2=O)C1(C)C (stereo unspecified)
inactive: Potency [1] | Potency [2] | activity (max response) [3] -13.2% | Potency [4]

C[C@@H]1CN(C2CCC(C#N)(c3ccc(F)cc3)CC2)CC[C@]1(C(=O)O)c1ccccc1 (stereo partly specified)
inactive: Potency [1] | Potency [2] | activity (max response) [3] -0.484% | Potency [4]

Nc1ccc(Cl)cc1
inactive: Potency [1] | Potency [2] | activity (max response) [3] 5.53% | Potency [4]

Cn1c(COP(=O)(NCCBr)NCCBr)cnc1[N+](=O)[O-]
inactive: activity (max response) [3] -13.5% | Potency [4]
active: Potency [1] 10.5 µM | Potency [2] 5.9 µM

COc1ccc2c3c1O[C@H]1[C@@H](O)C=C[C@H]4[C@@H](C2)N(C)CC[C@@]341
active: Potency [1] 37.8 µM | Potency [2] 30 µM | Potency [3] 14.1 µM | Potency [4] 10 µM

CCC(OC(C)=O)C(CC(C)NC)(c1ccccc1)c1ccccc1 (stereo unspecified)
active: Potency [1] 43.7 µM | Potency [2] 31 µM | Potency [3] 28.2 µM | Potency [4] 15.8 µM

COc1cc(CC(C)N)cc(OC)c1OC (stereo unspecified)
inactive: Potency [1] | Potency [2] | activity (max response) [3] -27.2% | Potency [4]

CCOP(=S)(OCC)Oc1cc(C)nc(C(C)C)n1
inactive: Potency [1] | Potency [2] | activity (max response) [3] 8.98% | Potency [4]

CC1(C)C(C=C(Cl)Cl)C1C(=O)OC(C#N)c1cccc(Oc2ccccc2)c1 (stereo unspecified)
inactive: Potency [2] | activity (max response) [3] 4.33% | Potency [4]
active: Potency [1] 2.66 µM

CCN1CCCC1CNC(=O)C(O)(c1ccccc1)c1ccccc1 (stereo unspecified)
inactive: Potency [1] | Potency [2] | activity (max response) [3] -3.88%

Cc1ccc(N=CN(C)C=Nc2ccc(C)cc2C)c(C)c1
inactive: Potency [1] | Potency [2] | activity (max response) [3] 9.45% | Potency [4]

CCCCCCCCCC(=O)O[C@H]1CC[C@H]2[C@@H]3CCC4=CC(=O)CC[C@@H]4[C@H]3CC[C@]12C
inactive: Potency [1] | Potency [2] | activity (max response) [3] 6.32% | Potency [4]

CC(C)(O)/C=C\C(=O)[C@](C)(O)[C@H]1[C@H](O)C[C@]2(C)[C@@H]3CC=C4[C@@H](C=C(O)C(=O)C4(C)C)[C@]3(C)C(=O)C[C@@]12C
active: Potency [1] 0.059 µM | Potency [2] 0.0468 µM | Potency [3] 0.562 µM | Potency [4] 1.26 µM

CCCCCCCCCCCC[N+](C)(C)CCOc1ccccc1
active: Potency [1] 2.66 µM | Potency [2] 2.66 µM | Potency [3] 5.17 µM | Potency [4] 23.1 µM

Nc1ccccc1
inactive: Potency [1] | Potency [2] | activity (max response) [3] 7.78% | Potency [4]

COc1ccc(C(=O)N2CCCC2=O)cc1
inactive: Potency [1] | Potency [2] | activity (max response) [3] -6.45% and 13% | Potency [4]

O=C1OC(c2ccc(O)c(S(=O)(=O)O)c2)(c2ccc(O)c(S(=O)(=O)O)c2)c2c(Br)c(Br)c(Br)c(Br)c21
inactive: Potency [1] | Potency [2] | activity (max response) [3] 4.14% | Potency [4]

CN(C)NC(=O)CCC(=O)O
inactive: Potency [1] | Potency [2] | activity (max response) [3] -24.4% | Potency [4]

C[C@@H]1O[C@@H](O[C@H]2C[C@@H](O)[C@]3(CO)[C@H]4[C@H](O)C[C@]5(C)[C@@H](C6=CC(=O)OC6)CC[C@]5(O)[C@@H]4CC[C@]3(O)C2)[C@H](O)[C@H](O)[C@H]1O
active: Potency [1] 119 nM and 79.6 nM and 46.8 nM | Potency [2] 84.1 nM and 63.2 nM and 33.2 nM | Potency [3] 20.6 nM and 44.7 nM | Potency [4] 36.6 nM and 56.2 nM

C[C@@H]1CN(Cc2ccc(F)cc2)CCN1C(=O)COc1ccc(Cl)cc1NC(N)=O
active: Potency [1] 0.934 µM | Potency [2] 0.82 µM | Potency [3] 5.01 µM | Potency [4] 20 µM

CC(C)NCC(O)c1ccc(N)c(C#N)c1 (stereo unspecified)
inactive: Potency [1] | Potency [2] | activity (max response) [3] 6.97% | Potency [4]

C[C@@H]1CC[C@@]2(OC1)O[C@H]1C[C@H]3[C@@H]4CC=C5C[C@@H](O[C@@H]6O[C@H](CO)[C@@H](O[C@@H]7O[C@@H](C)[C@H](O)[C@@H](O)[C@H]7O)[C@H](O)[C@H]6O[C@@H]6O[C@@H](C)[C@H](O)[C@@H](O)[C@H]6O)CC[C@]5(C)[C@H]4CC[C@]3(C)[C@H]1[C@@H]2C
active: Potency [1] 1.66 µM | Potency [2] 1.66 µM | Potency [3] 3.55 µM | Potency [4] 2.24 µM

Oc1cc(Cl)ccc1Oc1ccc(Cl)cc1Cl
active: Potency [1] 19.7 µM | Potency [2] 7.85 µM and 16.8 µM | Potency [3] 7.94 µM and 13 µM | Potency [4] 3.16 µM and 18.4 µM

COc1ccc2c(c1OC)C(=O)O[C@H]2[C@@H]1c2cc3c(cc2CCN1C)OCO3
inactive: Potency [1] | Potency [2] | activity (max response) [3] 8.92% | Potency [4]

COC12C(COC(N)=O)C3=C(C(=O)C(C)=C(N)C3=O)N1CC1C2N1C (stereo unspecified)
active: Potency [1] 0.59 µM | Potency [2] 0.833 µM | Potency [3] 25.1 µM | Potency [4] 15.8 µM

Cc1[nH]ncc1-c1cc2nc([C@@H]3CC4CCN3CC4)[nH]c(=O)c2s1
active: Potency [1] 3.32 µM | Potency [2] 4.17 µM | Potency [3] 28.2 µM | Potency [4] 28.2 µM

CCN(CC)CCOC(=O)C(C)(c1ccccc1)c1ccccc1
inactive: Potency [1] | Potency [2] | activity (max response) [3] -13.3% | Potency [4]

CCCN1CCO[C@@H]2c3cc(O)ccc3OC[C@H]21
inactive: Potency [1] | Potency [2] | activity (max response) [3] 7.73% | Potency [4]

O=C(O)CCCCCCNC1c2ccccc2CCc2ccccc21
inactive: Potency [2] | activity (max response) [3] 1.72% | Potency [4]
active: Potency [1] 0.473 µM

CCC1(c2ccccc2)C(=O)N(COC)C(=O)N(COC)C1=O
inactive: Potency [1] | Potency [2] | activity (max response) [3] -1.61% | Potency [4]

COc1cc(CC(C)N)c(OC)cc1Br (stereo unspecified)
inactive: activity (max response) [3] -4.97%
active: Potency [1] 12.7 µM | Potency [2] 11.3 µM

COP(=S)(OC)Oc1ccc(SC)c(C)c1
inactive: Potency [1] | Potency [2] | activity (max response) [3] 5.91% | Potency [4]

O=C(NC(O)C(Cl)(Cl)Cl)NC(O)C(Cl)(Cl)Cl (stereo unspecified)
inactive: Potency [1] | Potency [2] | activity (max response) [3] 11.7% | Potency [4]

Clc1ccc(COC(Cn2ccnc2)c2ccc(Cl)cc2Cl)cc1 (stereo unspecified)
active: Potency [1] 8.33 µM | Potency [2] 8.33 µM | Potency [3] 25.1 µM | Potency [4] 22.4 µM

ClC1=C(Cl)C2(Cl)C(CBr)CC1(Cl)C2(Cl)Cl (stereo unspecified)
inactive: Potency [1] | Potency [2] | activity (max response) [3] -7.86% | Potency [4]

CN(C)c1cc2c(cc1Sc1nc3c(N)nccc3n1CCNCC(C)(C)C)OCO2
active: Potency [1] 0.186 µM | Potency [2] 184 nM and 235 nM | Potency [3] 1.41 µM | Potency [4] 2.24 µM

COc1cc(C[C@@H](C)N)c(OC)cc1C
inactive: Potency [1] | Potency [2] | activity (max response) [3] -18.7% | Potency [4]

C[C@H]1CCC/C=C/C2C[C@H](O)C[C@H]2[C@H](O)/C=C/C(=O)O1 (stereo partly specified)
active: Potency [1] 184 nM and 148 nM | Potency [2] 92 nM and 118 nM | Potency [3] 0.282 µM | Potency [4] 0.224 µM

CC(=O)OC[C@H]1O[C@@H]([S-])[C@H](OC(C)=O)[C@@H](OC(C)=O)[C@@H]1OC(C)=O.CC[PH+](CC)CC.[Au]
active: Potency [1] 0.209 µM | Potency [2] 0.235 µM | Potency [3] 0.708 µM | Potency [4] 0.631 µM

NCCc1cc(O)c(O)cc1O
inactive: Potency [1] | Potency [2] | activity (max response) [3] 6.64% | Potency [4]

Oc1ccc(Cl)cc1
inactive: Potency [1] | Potency [2] | Potency [4]

c1ccc2c(c1)Sc1ccccc1N2CC1CN2CCC1CC2 (stereo unspecified)
active: Potency [1] 26.6 µM | Potency [2] 26.6 µM | Potency [4] 16.4 µM

COCC(=O)N(c1c(C)cccc1C)C(C)C(=O)OC (stereo unspecified)
inactive: Potency [1] | Potency [2] | activity (max response) [3] 0.998% | Potency [4]

C[C@]12CC[C@@H]3c4ccc(OC(=O)N(CCCl)CCCl)cc4CC[C@H]3[C@@H]1CC[C@@H]2O
inactive: Potency [1] | Potency [2] | Potency [4]

C=CCC1(C(C)CC)C(=O)NC(=O)NC1=O (stereo unspecified)
inactive: Potency [1] | Potency [2] | Potency [4]

COc1ccc(Cc2nccc3cc(OC)c(OC)cc23)cc1OC
active: Potency [1] 6.68 µM and 2.35 µM | Potency [2] 7.5 µM and 2.95 µM
inactive: Potency [4]

OC(O)C(Cl)(Cl)Cl
inactive: Potency [1] | Potency [2] | activity (max response) [3] 12.7% | Potency [4]

CCN1CCN(C(=O)Cc2ccc(Nc3ncc(F)c(Nc4ccc(C(=O)Nc5ccccc5Cl)cc4)n3)cc2)CC1
active: Potency [1] 0.468 µM | Potency [2] 0.525 µM | Potency [4] 3.55 µM

O=C(O)c1ccc2[nH]cc(CCCCN3CC=C(c4ccccc4)CC3)c2c1
inactive: Potency [2] | Potency [4]
active: Potency [1] 9.44 µM

C[C@H](N)C(=O)c1ccccc1
inactive: Potency [1] | Potency [2] | activity (max response) [3] -8.86% | Potency [4]

C/C(=C\c1csc(C)n1)[C@@H]1C[C@@H]2O[C@]2(C)CCC[C@H](C)[C@H](O)[C@@H](C)C(=O)C(C)(C)[C@@H](O)CC(=O)O1
active: Potency [1] 0.0047 µM | Potency [2] 0.0047 µM | Potency [4] 0.0282 µM

CC(C)(C)c1ccc(O)cc1
inactive: Potency [1] | Potency [2] | Potency [4]

O=C(N/N=C/c1ccc([N+](=O)[O-])o1)c1cc([N+](=O)[O-])cc([N+](=O)[O-])c1O
inactive: Potency [1] | Potency [2] | activity (max response) [3] -8.68% | Potency [4]

O=C(NC(=O)c1c(F)cccc1F)Nc1cc(Cl)c(OC(F)(F)C(F)C(F)(F)F)cc1Cl (stereo unspecified)
inactive: Potency [4]
active: Potency [1] 11.9 µM | Potency [2] 16.8 µM

C=CCN1CC[C@]23CCCC[C@H]2[C@H]1Cc1ccc(O)cc13
inactive: Potency [1] | Potency [2] | activity (max response) [3] -5.85% | Potency [4]

C[N+]1(CCF)[C@@H]2CC[C@H]1CC(OC(=O)C(O)(c1ccccc1)c1ccccc1)C2 (stereo partly specified)
inactive: Potency [1] | Potency [2] | activity (max response) [3] 9.46% | Potency [4]
